Measurements from PubChem BioAssay AID1159580 (chemical genetic matrix, 2015).
“And” between values parts separate entries of the source, which are not always exact repeats. Equal entries are not always repeated. Hit rate of the full screen: of about 5,500 compounds, about 2,000 (36%) were called active. Another 18% or so got no clear call; they are omitted. Rule as the data show it: active = normalized growth mostly below about 0.91 (no sharp cut-off); inconclusive = no clear call, values can overlap the other calls; inactive = mostly above about 0.92. This is one part of the list.

Experiment: chemical genetic growth profiling, strain panel (AID 1159580);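 also: tested at 20 µM; growth read once vehicle control cultures reached saturation at 30 °C; 1 = growth at the plate median or of vehicle wells; lower values mean less growth of the strain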
Details: S. cerevisiae deletion strains, growth OD

Measured: normalized growth

CC1=CC2C(CC1=O)C(C)=CCC2C(C)C (configuration not stated)
0.905 (active) and 0.973 (inactive): locus YHR030C, strain SLT2, stronger effect = lower value
inactive: locus YAL021C, strain ccr4, stronger effect = lower value 1.02 | locus YAL026C, strain drs2, stronger effect = lower value 0.996 | locus YAL030W, strain snc1, stronger effect = lower value 1 | locus YBL061C, strain skt5, stronger effect = lower value 1.02 | locus YBR009C, strain hhf1, stronger effect = lower value 0.98 | locus YBR021W, strain FUR4, stronger effect = lower value 0.923 | locus YBR023C, strain chs3, stronger effect = lower value 0.992 | locus YBR171W, strain sec66, stronger effect = lower value 1 | locus YBR229C, strain ROT2, stronger effect = lower value 1.01 | locus YBR231C, strain swc5, stronger effect = lower value 0.998 | locus YBR279W, strain paf1, stronger effect = lower value 1 | locus YCL011C, strain gbp2, stronger effect = lower value 1.01 | locus YCL016C, strain dcc1, stronger effect = lower value 1.01 | locus YCL029C, strain bik1, stronger effect = lower value 0.976 | locus YCL061C, strain MRC1, stronger effect = lower value 0.991 | locus YCL069W, strain vba3, stronger effect = lower value 1.01 | locus YCR088W, strain abp1, stronger effect = lower value 1 | locus YDL005C, strain med2, stronger effect = lower value 1.02 | locus YDL035C, strain GPR1, stronger effect = lower value 0.96 | locus YDL040C, strain nat1, stronger effect = lower value 1.01 | locus YDL074C, strain BRE1, stronger effect = lower value 0.902 | locus YDL101C, strain DUN1, stronger effect = lower value 0.966 | locus YDR001C, strain nth1, stronger effect = lower value 0.996 | locus YDR069C, strain doa4, stronger effect = lower value 1.02 | locus YDR101C, strain arx1, stronger effect = lower value 0.929 | locus YDR137W, strain rgp1, stronger effect = lower value 0.896 | locus YDR159W, strain sac3, stronger effect = lower value 1.01 | locus YDR162C, strain NBP2, stronger effect = lower value 0.92 | locus YDR195W, strain ref2 0.977 | locus YDR297W, strain sur2, stronger effect = lower value 1.02 | locus YDR318W, strain mcm21, stronger effect = lower value 0.946 | locus YDR334W, strain swr1, stronger effect = lower value 1.01 | locus YDR335W, strain msn5, stronger effect = lower value 1.01 | locus YDR388W, stronger effect = lower value 0.987 | locus YEL003W, strain gim4, stronger effect = lower value 1.02 | locus YEL037C, strain rad23, stronger effect = lower value 0.997 | locus YEL061C, strain CIN8 (second series), stronger effect = lower value 1.01 | locus YER015W, strain faa2, stronger effect = lower value 1 | locus YER016W, strain bim1, stronger effect = lower value 1.01 | locus YER110C, stronger effect = lower value 1.01 | locus YER111C, strain swi4, stronger effect = lower value 0.996 | locus YER155C, strain BEM2 (second series), stronger effect = lower value 0.98 | locus YER155C, strain BEM2, stronger effect = lower value 0.948 | locus YER167W, strain BCK2, stronger effect = lower value 0.937 | locus YFR010W, strain ubp6, stronger effect = lower value 1 | locus YGL078C, strain dbp3, stronger effect = lower value 0.943 | locus YGL167C, strain pmr1, stronger effect = lower value 1.01 | locus YGL173C, strain kem1, stronger effect = lower value 1.01 | locus YGL227W, strain vid30, stronger effect = lower value 1.01 | locus YGL240W, strain doc1, stronger effect = lower value 0.998 | locus YGL248W, strain PDE1, stronger effect = lower value 0.952 | locus YGL253W, strain hxk2, stronger effect = lower value 1 | locus YGR252W, strain gcn5, stronger effect = lower value 0.972 | locus YHR013C, strain ard1, stronger effect = lower value 1.03 | locus YHR027C, strain rpn1, stronger effect = lower value 1.01 | locus YHR079C, strain IRE1 (second series), stronger effect = lower value 0.989 | locus YHR079C, strain IRE1, stronger effect = lower value 0.96 | locus YHR094C, strain hxt1, stronger effect = lower value 0.989 | locus YHR129C, strain ARP1, stronger effect = lower value 0.95 | locus YHR142W, strain chs7, stronger effect = lower value 0.981 | locus YHR200W, strain rpn10, stronger effect = lower value 0.968 | locus YIL066C, strain RNR3, stronger effect = lower value 0.9 | locus YIL073C, strain SPO22, stronger effect = lower value 0.91 | locus YIL125W, strain kgd1, stronger effect = lower value 0.934 | locus YIR030C, strain dcg1, stronger effect = lower value 0.979 | locus YJL092W, strain hpr5, stronger effect = lower value 0.998 | locus YJL095W, strain BCK1 (second series), stronger effect = lower value 1.01 | locus YJL095W, strain BCK1, stronger effect = lower value 0.808 and 0.979 | locus YJL115W, strain asf1, stronger effect = lower value 1.01 | locus YJL129C, strain trk1, stronger effect = lower value 1 | locus YJL134W, strain LCB3, stronger effect = lower value 1.02 | locus YJL154C, strain vps35, stronger effect = lower value 1.01 | locus YJL164C, strain tpk1, stronger effect = lower value 0.994 | locus YJL166W, strain qcr8, stronger effect = lower value 0.978 | locus YJL168C, strain set2, stronger effect = lower value 0.978 | locus YJL187C, strain SWE1 (second series), stronger effect = lower value 0.971 | locus YJL187C, strain SWE1, stronger effect = lower value 1 | locus YJR043C, strain POL32, stronger effect = lower value 0.98 | locus YJR066W, strain TOR1, stronger effect = lower value 0.949 | locus YKL009W, strain mrt4, stronger effect = lower value 0.945 | locus YKL068W, stronger effect = lower value 0.978 | locus YKL085W, strain MDH1 (second series), stronger effect = lower value 0.932 | locus YKL085W, strain MDH1, stronger effect = lower value 0.932 | locus YKL160W, strain elf1, stronger effect = lower value 0.992 | locus YKR026C, strain gcn3, stronger effect = lower value 0.983 | locus YKR091W, strain srl3, stronger effect = lower value 1.01 | locus YLL001W, strain dnm1, stronger effect = lower value 0.998 | locus YLL026W, stronger effect = lower value 1.01 | locus YLL041C, strain sdh2, stronger effect = lower value 1 | locus YLR027C, strain aat2, stronger effect = lower value 0.997 | locus YLR039C, strain RIC1, stronger effect = lower value 0.717 | locus YLR058C, strain SHM2, stronger effect = lower value 0.994 | locus YLR102C, strain apc9, stronger effect = lower value 0.985 | locus YLR113W, strain HOG1, stronger effect = lower value 0.968 | locus YLR221C, strain rsa3, stronger effect = lower value 0.979 | locus YLR258W, strain gsy2, stronger effect = lower value 1 | locus YLR262C, strain YPT6 (second series), stronger effect = lower value 0.896 | locus YLR262C, strain YPT6, stronger effect = lower value 0.709 | locus YLR268W, strain sec22, stronger effect = lower value 0.923 | locus YLR320W, strain mms22, stronger effect = lower value 0.9 | locus YLR342W, strain FKS1 (second series), stronger effect = lower value 0.864 | locus YLR342W, strain FKS1, stronger effect = lower value 1.01 | locus YLR357W, strain rsc2, stronger effect = lower value 1.03 | locus YLR370C, strain arc18, stronger effect = lower value 1.02 | locus YLR384C, strain iki3, stronger effect = lower value 1 | locus YML016C, strain PPZ1, stronger effect = lower value 1.01 | locus YML032C, strain rad52, stronger effect = lower value 0.948 | locus YML120C, strain ndi1, stronger effect = lower value 1 | locus YML124C, strain tub3, stronger effect = lower value 0.985 | locus YMR058W, strain fet3, stronger effect = lower value 1.01 | locus YMR078C, strain ctf18, stronger effect = lower value 0.974 | locus YMR125W, strain sto1, stronger effect = lower value 1.01 | locus YMR129W, stronger effect = lower value 1.03 | locus YMR205C, strain PFK2, stronger effect = lower value 0.966 | locus YMR231W, strain pep5, stronger effect = lower value 0.984 | locus YMR307W, strain GAS1, stronger effect = lower value 0.795 | locus YNL067W, strain RPL9B, stronger effect = lower value 0.986 | locus YNL183C, strain NPR1, stronger effect = lower value 0.96 | locus YNL209W, strain ssb2, stronger effect = lower value 1.01 | locus YNL233W, strain BNI4, stronger effect = lower value 0.874 | locus YNL248C, strain rpa49, stronger effect = lower value 0.997 | locus YNL250W, strain rad50, stronger effect = lower value 0.956 | locus YNL271C, strain bni1, stronger effect = lower value 0.936 | locus YNL298W, strain CLA4, stronger effect = lower value 0.924 | locus YNL307C, strain MCK1, stronger effect = lower value 0.914 | locus YNL322C, strain KRE1 (second series), stronger effect = lower value 1.01 | locus YNL322C, strain KRE1, stronger effect = lower value 1 | locus YNR049C, strain mso1, stronger effect = lower value 1.01 | locus YOL006C, strain TOP1, stronger effect = lower value 0.683 | locus YOL012C, strain htz1 0.956 | locus YOL147C, strain pex11, stronger effect = lower value 0.945 | locus YOR001W, strain rrp6, stronger effect = lower value 0.984 | locus YOR061W, strain CKA2, stronger effect = lower value 0.967 | locus YOR069W, strain VPS5, stronger effect = lower value 0.978 | locus YOR070C, strain gyp1, stronger effect = lower value 0.992 | locus YOR080W, strain dia2, stronger effect = lower value 1.01 | locus YOR083W, strain WHI5, stronger effect = lower value 0.966 | locus YOR106W, strain vam3, stronger effect = lower value 0.973 | locus YOR136W, strain idh2, stronger effect = lower value 0.959 | locus YOR144C, strain elg1, stronger effect = lower value 0.969 | locus YOR231W, strain MKK1, stronger effect = lower value 0.993 | locus YOR265W, strain rbl2, stronger effect = lower value 1.01 | locus YOR270C, strain vph1, stronger effect = lower value 0.844 | locus YOR290C, strain snf2, stronger effect = lower value 0.972 | locus YOR316C, strain cot1, stronger effect = lower value 0.983 | locus YPL055C, strain LGE1, stronger effect = lower value 0.938 | locus YPL078C, strain atp4, stronger effect = lower value 0.991 | locus YPL106C, strain sse1, stronger effect = lower value 1.01 | locus YPL240C, strain hsp82, stronger effect = lower value 1.02 | locus YPL256C, strain CLN2, stronger effect = lower value 0.957 | locus YPR119W, strain clb2, stronger effect = lower value 0.978 | locus YPR141C, strain kar3, stronger effect = lower value 0.973 | locus YPR163C, strain tif3, stronger effect = lower value 0.97 | locus YPR167C, strain met16, stronger effect = lower value 0.995
active: locus YDL185W, strain tfp1, stronger effect = lower value 0.83 | locus YDL192W, strain arf1, stronger effect = lower value 0.769 | locus YDR392W, strain spt3, stronger effect = lower value 0.594 | locus YDR502C, strain sam2, stronger effect = lower value 0.895 | locus YEL061C, strain CIN8, stronger effect = lower value 0.911 | locus YGL086W, strain mad1, stronger effect = lower value 0.888 | locus YGR135W, strain pre9, stronger effect = lower value 0.881 | locus YKR001C, strain vps1, stronger effect = lower value 0.623 | locus YLR330W, strain CHS5, stronger effect = lower value 0.873 | locus YLR371W, strain rom2, stronger effect = lower value 0.841 | locus YLR418C, strain cdc73, stronger effect = lower value 0.687 | locus YMR223W, strain ubp8, stronger effect = lower value 0.901 | locus YNL071W, strain lat1, stronger effect = lower value 0.913 | locus YNR052C, strain pop2, stronger effect = lower value 0.895 | locus YOR184W, strain ser1, stronger effect = lower value 0.634 | locus YPL051W, strain arl3, stronger effect = lower value 0.886 | strain wtn01, stronger effect = lower value 0.898
